Source: PubChem (National Center for Advancing Translational Sciences (NCATS))
The full list was thinned out, with hits kept by preference.
KDM5B inhibitor = KDM5B demethylase inhibition; KDM5B demethylase, FDH-coupled NADH fluorescence (FDH is formaldehyde dehydrogenase); Potency, µM (doses to about 57.7 µM), actives largely listed as inhibitors; 2.6% of 220,000 active; AID 1347165; active means well fitted inhibition curve with a large enough effect; further: 0% is about no effect; nearly all actives have a fitted effect of over 70% in size
Target sequence (Q9UGL1 whole entry, looked up): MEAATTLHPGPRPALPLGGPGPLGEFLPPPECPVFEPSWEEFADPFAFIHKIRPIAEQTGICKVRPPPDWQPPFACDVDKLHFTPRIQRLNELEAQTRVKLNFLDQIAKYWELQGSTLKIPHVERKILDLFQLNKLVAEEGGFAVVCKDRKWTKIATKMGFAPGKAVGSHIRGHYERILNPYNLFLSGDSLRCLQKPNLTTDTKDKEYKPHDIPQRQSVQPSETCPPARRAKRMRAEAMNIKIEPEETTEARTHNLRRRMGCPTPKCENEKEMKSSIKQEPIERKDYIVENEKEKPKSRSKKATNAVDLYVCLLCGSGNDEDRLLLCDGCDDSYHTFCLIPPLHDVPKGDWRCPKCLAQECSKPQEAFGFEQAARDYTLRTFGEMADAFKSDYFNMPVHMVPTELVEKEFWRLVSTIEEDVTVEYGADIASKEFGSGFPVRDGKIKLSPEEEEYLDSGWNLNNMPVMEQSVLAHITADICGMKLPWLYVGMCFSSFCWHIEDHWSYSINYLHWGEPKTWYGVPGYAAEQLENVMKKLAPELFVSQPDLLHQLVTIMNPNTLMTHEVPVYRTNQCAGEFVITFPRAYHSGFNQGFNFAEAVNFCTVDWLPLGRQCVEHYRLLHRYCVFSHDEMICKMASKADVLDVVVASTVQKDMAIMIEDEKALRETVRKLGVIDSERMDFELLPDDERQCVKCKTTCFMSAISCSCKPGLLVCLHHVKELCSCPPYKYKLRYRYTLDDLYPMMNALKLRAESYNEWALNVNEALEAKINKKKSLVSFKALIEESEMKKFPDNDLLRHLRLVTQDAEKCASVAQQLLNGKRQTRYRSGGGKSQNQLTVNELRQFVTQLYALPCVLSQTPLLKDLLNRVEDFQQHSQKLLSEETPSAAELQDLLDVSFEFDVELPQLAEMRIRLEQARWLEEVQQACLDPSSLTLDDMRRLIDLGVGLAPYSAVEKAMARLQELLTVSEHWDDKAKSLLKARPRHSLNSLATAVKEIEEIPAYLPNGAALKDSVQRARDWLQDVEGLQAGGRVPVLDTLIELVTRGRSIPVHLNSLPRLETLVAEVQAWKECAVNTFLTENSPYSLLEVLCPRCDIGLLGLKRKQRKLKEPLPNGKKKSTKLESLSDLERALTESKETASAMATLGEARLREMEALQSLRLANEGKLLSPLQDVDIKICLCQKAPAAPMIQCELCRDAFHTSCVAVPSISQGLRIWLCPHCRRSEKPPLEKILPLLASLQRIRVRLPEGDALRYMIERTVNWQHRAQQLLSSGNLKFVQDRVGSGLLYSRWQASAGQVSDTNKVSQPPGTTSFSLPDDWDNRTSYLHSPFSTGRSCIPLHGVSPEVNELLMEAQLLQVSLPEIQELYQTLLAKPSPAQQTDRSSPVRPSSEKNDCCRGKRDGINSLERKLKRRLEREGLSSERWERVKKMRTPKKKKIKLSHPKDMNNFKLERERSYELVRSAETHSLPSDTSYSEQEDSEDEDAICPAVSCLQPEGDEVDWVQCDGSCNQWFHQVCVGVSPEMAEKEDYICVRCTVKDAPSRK
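Inhibition is measured as reduced NADH fluorescence generation from FDH coupling to formaldehyde release. Truncated KDM5BΔAP at 200 nM final acts on H3K4me3 peptide (12.5 µM in substrate mix) in pH 7.5 HEPES buffer with Tween-20, 30 min, room temperature.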
An asterisk follows results filed as active. Potency means the concentration at half of the fitted maximal effect.

Results for Cc1ccc(-c2nsc(NC(=O)c3cc(=O)c4ccc(C)c(C)c4o3)n2)s1 ?
KDM5B inhibitor: inactive

Results for O=C(O)CSCc1ccc(Br)cc1 ?
KDM5B inhibitor: inactive

What do the screens show for `O=C(c1cc[nH]c(=O)c1)N1CC(F)(F)C[C@H]1c1nc(C2CC2)no1`?
KDM5B inhibitor: 28µM*

What do the screens show for `CN(C)C[C@@H]1CN(c2ccncn2)C[C@H]1NC(=O)c1ccc2ccccc2n1`?
KDM5B inhibitor: inactive

Results for CC(=O)c1sc(-c2ccc(Br)cc2)nc1C ?
KDM5B inhibitor: inactive

Results for Cc1ccc(C(=O)N2CC(CO)C3(CCNCC3)C2)c(C)c1 (centres undefined) ?
KDM5B inhibitor: inactive

Results for Cc1cc(C)cc(NC(=O)COC(=O)c2nn(C)c(=O)c3ccccc23)c1 ?
KDM5B inhibitor: inactive

Results for O=C1Nc2ccc(-c3cccc(C(F)(F)F)c3)cc2C(=O)N2CCN(C(=O)COc3ccccc3)C[C@H]12 ?
KDM5B inhibitor: inactive

What do the screens show for `c1ccc(-c2cc(NCCCOc3cccnc3)n3nccc3n2)cc1`?
KDM5B inhibitor: 22µM*

What do the screens show for `CN(C)c1cccc(-c2cnc(NC(=O)C3CCOCC3)c3c2CCO3)c1`?
KDM5B inhibitor: inactive

Results for Cc1cn2nc(C(=O)NCc3cccc(Cl)c3)cc2c(N2CCSCC2)n1 ?
KDM5B inhibitor: 14µM*

How did O=C(NCc1ccc2c(c1)OCO2)[C@@H]1C[C@@H](c2ccc(F)cc2)N(CCOc2ccccc2)C1 do in these assays?
KDM5B inhibitor: inactive

Results for COCc1cc(NCCCNc2cccnc2)ncn1 ?
KDM5B inhibitor: 14µM*

What do the screens show for `COc1ccc([C@H]2C[C@@H](O)[C@@H](O)[C@@H]2NC(=O)Nc2ccc(C(F)(F)F)cc2)cc1`?
KDM5B inhibitor: inactive

How did CC(C)Cn1nc(C(=O)Nc2ccc(SC(F)F)cc2)c2ccccc2c1=O do in these assays?
KDM5B inhibitor: inactive

What do the screens show for `CCN(CC)C(=O)CSc1nc2ccccc2c(=O)n1CCc1cccs1`?
KDM5B inhibitor: inactive

Results for Cc1[nH]c2ccc(F)cc2c1CC(=O)NCCCN1CCCCC1 ?
KDM5B inhibitor: inactive

How did Cn1nc(C2CCNC2)c2c(C(=O)NCc3ccc(F)cc3)cc(C3CC3)nc21 (centres undefined) do in these assays?
KDM5B inhibitor: 79µM*

What do the screens show for `O=C(CCn1nc(-c2ccccc2)c2ccccc2c1=O)N1CCOCC1`?
KDM5B inhibitor: inactive

What do the screens show for `Clc1ccc(Sc2ncccc2Cl)cc1`?
KDM5B inhibitor: inactive

What do the screens show for `O=C1Nc2ccc(-c3ccc4c(c3)OCO4)cc2C(=O)N2CCN(C(=O)NC3CCCCC3)C[C@H]12`?
KDM5B inhibitor: 11µM*

What do the screens show for `O=C(NCc1ccc(C(F)(F)F)cc1)c1cc(Br)cn2ccnc12`?
KDM5B inhibitor: 14µM*

What do the screens show for `COc1ccc(C)cc1NC(=O)Cn1c(N2CCc3ccccc3C2)nc(C)cc1=O`?
KDM5B inhibitor: inactive

How did Cc1cccc(C(C)C)c1NC(=O)c1ccc2ccccc2n1 do in these assays?
KDM5B inhibitor: inactive

How did Cc1ccc(F)cc1NC(=O)COC(=O)c1ccc2ccccc2n1 do in these assays?
KDM5B inhibitor: inactive

What do the screens show for `CCn1nc(C(=O)Nc2ccc(OC)c(OC)c2)c2ccccc2c1=O`?
KDM5B inhibitor: inactive

What do the screens show for `COc1ccc(CCC(=O)N2CCCC(c3nc(C4CCOCC4)no3)C2)cc1` (centres undefined)?
KDM5B inhibitor: inactive

Results for CCc1noc(CN(C)CC2CN(CC)c3ccccc3O2)n1 (centres undefined) ?
KDM5B inhibitor: inactive

Results for N=C(N)c1cc(Cl)cc([N+](=O)[O-])c1 ?
KDM5B inhibitor: inactive

How did Cc1ccccc1CN1CCCN(c2cccc(C(=O)NCc3ccc4c(c3)OCO4)c2)C1=O do in these assays?
KDM5B inhibitor: inactive

Results for COc1cc(C)c(C(C)C)cc1S(=O)(=O)N1CCC(C)CC1 ?
KDM5B inhibitor: inactive

How did O=C(c1ccc(F)c(F)c1)N1CCCC(n2cc(-c3nc(C4CC4)no3)nn2)C1 (centres undefined) do in these assays?
KDM5B inhibitor: inactive

What do the screens show for `CCc1ccc(N2CC(c3noc(-c4ccc5ncccc5c4)n3)CC2=O)cc1` (centres undefined)?
KDM5B inhibitor: 32µM*

How did COc1cc(OC)cc(C(=O)Oc2ccc(-c3ccccc3)cc2)c1 do in these assays?
KDM5B inhibitor: inactive

What do the screens show for `O=C1Nc2ccccc2CC12CCCN2Cc1ccc(F)cc1` (centres undefined)?
KDM5B inhibitor: inactive

What do the screens show for `CC(C)c1ccc(NC(=O)C2CCCC2)cc1`?
KDM5B inhibitor: inactive

How did O=C(NCCCN1CCCCCC1)C1CCC1 do in these assays?
KDM5B inhibitor: inactive

How did COC(=O)c1ccc(CN(C)C(=O)C(C)(C)C)cc1 do in these assays?
KDM5B inhibitor: inactive

How did O=Cc1ccc(-c2ccc(O)cc2)cc1 do in these assays?
KDM5B inhibitor: 14µM*

What do the screens show for `CCn1ccc(C(=O)N2CCC3(CC2)c2[nH]c4ccc(OC)cc4c2CCN3C)n1`?
KDM5B inhibitor: 22µM*

How did COc1cccc(OCc2nc3ccccc3n2Cc2ccccc2)c1 do in these assays?
KDM5B inhibitor: inactive

Results for O=C(NCC1CN(C(=O)Cc2cccc(C(F)(F)F)c2)CC12CN(c1ccccc1)C2)Nc1ccccc1 (centres undefined) ?
KDM5B inhibitor: inactive

How did O=C(CCC[C@H]1NC[C@@H]2C[C@H]1CN(Cc1ccccc1)C2)NCCN1CCCCC1 do in these assays?
KDM5B inhibitor: inactive

How did COc1ccc(C(=O)Nc2ncc(-c3ccc(OC)nc3)c3c2OCC3)cc1 do in these assays?
KDM5B inhibitor: inactive

How did COc1ccc(CN2CCNc3cc(-c4ccnc(C)c4)ncc3C2)cc1 do in these assays?
KDM5B inhibitor: inactive

How did OCCC#CCN1CCCCC1 do in these assays?
KDM5B inhibitor: inactive

How did O=C(Cc1ccccc1Cl)NCc1nnc2ccc(-c3ccccc3)nn12 do in these assays?
KDM5B inhibitor: 11µM*

What do the screens show for `O=C(O)COc1ccc(NC(=O)c2ccc3c(c2)C(=O)N(Cc2ccccc2)C3=O)cc1`?
KDM5B inhibitor: inactive

Results for COc1ccc(Cl)cc1Nc1cc(C)nc2nc(-c3ccco3)nn12 ?
KDM5B inhibitor: inactive

What do the screens show for `O=C(CCC[C@@H]1[C@H]2CCCN3CCC[C@@H](CN1Cc1ccccc1)[C@@H]23)NCCCn1cccn1`?
KDM5B inhibitor: 22µM*

What do the screens show for `COCc1cc(=O)n(CC(=O)Nc2cccc(SC)c2)c(N2CCOCC2)n1`?
KDM5B inhibitor: inactive

Results for CCOc1ccccc1C(=O)NC1CCN(c2cc(-c3ccc(OC)cc3)[nH]n2)CC1 ?
KDM5B inhibitor: inactive

What do the screens show for `c1ccc(-c2nnc([C@H]3CCN(C4CCOCC4)C3)o2)cc1`?
KDM5B inhibitor: inactive

How did Cc1ccc(C(=O)N2CCC(OC3CCN(C)CC3)CC2)s1 do in these assays?
KDM5B inhibitor: inactive

Results for CC(C)(C)CNC(=O)c1nc[nH]c1C(=O)N1CCCCC1 ?
KDM5B inhibitor: inactive

Results for N#Cc1cccc(-c2cn3c(n2)N(C(=O)C2CCCO2)CCC3)c1 (centres undefined) ?
KDM5B inhibitor: 32µM*
